Structures are written as SMILES. The list shows a part of the results. Results filed as inconclusive are left out. Active and inactive are the calls of the source. Calls follow the shape of the dose curve; as a rule, active = well fitted inhibition curve with a large enough effect; inconclusive = small, poorly fitted or top-dose-only effect; inactive = no such curve, though single readings can be large or run the other way.
Also: nearly all actives have a fitted effect of over 80% in size.

The experiment in a line: qHTS Assay for Inhibitors of Hepatitis C Virus (HCV): Confirmation Assay for Cherry-picked Compounds. To be noted: HCVcc-Cre infectious virus cell assay, luciferase, inhibition. From the text: Hepatitis C virus (HCV) infects about 200 million people in the world. Many infected people progress to chronic liver disease including cirrhosis with a risk of developing liver cancer. To date, there is no effective vaccine for hepatitis C. Current therapy based on interferon is only effective in about half of the patients and is associated with significant adverse effects. The fraction of people with HCV who can complete a successful treatment is estimated to be no more than 10 percent. Recent development of direct-acting antivirals against HCV, such as protease and polymerase inhibitors, is promising but still requires combination with peginterferon and ribavirin for maximal efficacy. In addition, these agents are associated with high rate of resistance and many have significant side effects. Due to the lack of a culture system for infectious HCV, the search for new HCV drugs has been greatly hampered. […] High-throughput screening (HTS) with an infectious HCV system would cover the complete spectrum of potentially druggable targets in all stages of HCV lifecycle, and would have more biological relevance than other cell-based assays. Moreover, targeting several key processes in the viral life cycle may not only increase antiviral efficacy; more importantly, it may also reduce the capacity of the virus to develop resistance to the compound.
The goal of this project is to identify novel HCV inhibitors as new therapies for hepatitis C, using a highly sensitive and specific assay platform based on a HCV infectious cell culture system established in the laboratory and adapted for high-throughput HCV drug screen. The data herein is the result of the confirmation assay against the cherry picked compounds. Decrease in the confirmatory assay signal, indicative of the HCV inhibition is the desired outcome for this assay.
NIH Chemical Genomics Center [NCGC]
NIH Molecular Libraries Probe Centers Network [MLPCN]
Assay Submitter (PI): Jake Liang, NIDDK
Cells were plated in a 1536-wel tissue culture grade plates at a final concentration of 1,000 cells/well (3 uL volume). The assay plate was culture for 4 h. Then 23 nL of compounds from the library collection was added to each well followed by 2.5 µL of HCVcc-Cre virus (~ 0.5 moi). The plates were further cultured for 44 hr at 37C. A volume of 4.5 uL luciferase substrates was added to each well and the plates were incubated at room temperature for 15 min. The luciferase activity was read for 15 sec using the PerkinElmenr ViewLux plate reader.
On to `CN(C)c1nc(N)nc(CSc2nnnn2-c2cccc3ccccc23)n1`, for which the Potency is 5.6 µM (active).

As to `Cc1cc(-c2cccs2)nc(-n2cccc2)n1`, the Potency was 9.95 µM (active).

Consider `CCC(C(=O)OCC(=O)Nc1ccc(C(=O)Nc2ccc(OC)cc2)cc1)c1ccccc1` (stereo unspecified), for which the Potency is 8.87 µM (active).

With `Cc1c(-c2cccc(Cl)c2)nc2ccccc2c1C(=O)OCC(=O)N(C)C1CCS(=O)(=O)C1` (stereo unspecified), the Potency was 14.1 µM (active).

In the case of `Cc1ccc(C)c(NC(=S)NNC(=S)Nc2ccc(C(C)C)cc2)c1`, the Potency was 22.3 µM (active).

`COCCCn1c(SCc2cccc(OC)c2)nc2cc(OC)c(OC)cc2c1=N`: the Potency is 14.1 µM (active).

In the case of `Cc1ccc(C)c(N2CCN(C(=O)CCCCCn3c(=S)[nH]c4ccc(N5CCOCC5)cc4c3=O)CC2)c1`, the Potency was 2.8 µM (active).

Regarding `CCCOc1ccc(C(=O)C(CCC(CNCC)C(=O)c2ccc(OCCC)cc2)CNCC)cc1` (stereo unspecified), the Potency is 7.05 µM (active).

On to `COc1ccc(C(C(=O)NC2CCCCC2)N(C(=O)CCl)c2ccccc2Cl)cc1` (stereo unspecified), for which the Potency was 3.15 µM (active).

As to `N#C/C(=C1\CCCN1)c1nc(-c2ccccc2)cs1`, the Potency was 14.1 µM (active).

Regarding `COc1ccc(OCCNC(=O)c2cc(C3CC3)nc3c2cnn3C(C)C)cc1`, the Potency was 0.353 µM (active).

For `COc1ccc(Cl)cc1NC(=O)c1oc(C)nc1C`, the Potency is 12.5 µM (active).

`CCCc1nc2ccccc2c(C(=O)OCc2nnc(-c3cc(OC)c(OC)c(OC)c3)o2)c1CC`: the Potency was 14.1 µM (active).

`CC(C)(C)c1ccc(Oc2ccc(N)cc2)cc1`: the Potency is 2.8 µM (active).

On to `CC(C)(C)Nc1nc(-c2ccccn2)nc2ccccc12`, for which the Potency was 1.99 µM (active).

With `COc1ccc(NC(=O)c2sc(N3CCOCC3)nc2-c2ccccc2)c(OC)c1`, the Potency is 14.1 µM (active).

Source of the values: PubChem BioAssay AID720575 (National Center for Advancing Translational Sciences (NCATS), 2013).
